Compound activity (PubChem BioAssay)
GLD-1 RNA inh: GLD-1-TGE RNA interaction inhibition (C. elegans); Q17339; purified GLD-1 + fluorescein TGE RNA, fluorescence polarization; inhibition, % at 5.96 µM; actives 0.44% (n = 320,000); AID 2280;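 active = percent inhibition above a per-plate cutoff, the plate mean of test compounds plus 3 SD, cut at about 30% in these data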;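 also: 0% = DMSO wells with GLD-1 and probe and 100% = wells lacking GLD-1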
eLon inh: E. coli protease La inhibition; P0A9M0; inhibition, % at 7.94 µM; actives 0.42% (n = 360,000); purified E. coli Lon protease, fluorescence polarization; in the data active = inhibition above about 13%, passing the limit was not always enough;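 also: 0% = enzyme with probe and DMSO and 100% = no enzyme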
MCL1 BIM primary: disrupts human MCL1 binding to BIM-BH3 peptide; inhibition, % at 10.9 µM; GST-MCL1 / FITC-Bim-BH3 fluorescence polarization; Q07820; AID 2057; actives 0.68% (n = 320,000);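 active = inhibition above the mean inhibition of all tested compounds plus 3 SD, set per campaign, cut at about 40% in these data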;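 also: 0% = DMSO wells and 100% = unlabeled Bim-BH3 peptide control; higher means more loss of mP so more displacement of Bim peptide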
BCLXL inh: blocks human Bcl-xL binding to Bim BH3 peptide; Q07817; GST-Bcl-xL / FITC-Bim BH3 peptide fluorescence polarization; inhibition, % at 10.9 µM; actives 0.7% (n = 320,000); AID 2129;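 active = inhibition above the mean of all tested compounds plus 3 SD, cutoff set per campaign, cut at about 30% in these data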;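 also: 0% = DMSO wells and 100% = unlabeled Bim-BH3 peptide competitor; inhibitors lower millipolarization by displacing the labeled peptide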
MEX-5 binding: C. elegans MEX-5 TCR-2 RNA binding activity; Q9XUB2; MEX-5/FITC-TCR2 RNA binding, fluorescence polarization; active compounds read low; activity score (negative = inhibition of binding), % at 10 µM; actives 0.38% (n = 300,000); AID 1832;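 active = inhibition past about -25% in most replicates, and total fluorescence under double the plate's negative control median, limit read from the data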;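 also: 0% = DMSO and -100% = 5 µM competing unlabeled TCR2 RNA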
Target sequence (Q9XUB2 whole entry, looked up): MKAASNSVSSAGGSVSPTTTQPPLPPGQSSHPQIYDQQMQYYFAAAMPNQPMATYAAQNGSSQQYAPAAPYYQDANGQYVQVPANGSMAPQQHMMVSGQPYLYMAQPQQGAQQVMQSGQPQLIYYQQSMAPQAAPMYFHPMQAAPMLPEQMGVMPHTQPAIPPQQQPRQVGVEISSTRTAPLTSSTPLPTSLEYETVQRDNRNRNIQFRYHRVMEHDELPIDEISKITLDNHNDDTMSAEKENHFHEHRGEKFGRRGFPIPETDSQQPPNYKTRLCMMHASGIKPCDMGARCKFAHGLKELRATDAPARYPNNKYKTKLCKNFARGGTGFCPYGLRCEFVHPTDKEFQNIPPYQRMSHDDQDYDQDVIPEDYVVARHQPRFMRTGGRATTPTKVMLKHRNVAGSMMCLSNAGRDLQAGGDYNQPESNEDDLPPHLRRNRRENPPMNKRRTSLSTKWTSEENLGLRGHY
eLon confirm: E. coli Lon inhibition confirmation; shares compounds with eLon inh; purified E. coli Lon, fluorescence polarization; inhibition, % at 7.94 µM; actives 31% (n = 1,400); AID 602230; in the data active = inhibition above about 16%;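 also: 0% = enzyme with probe and DMSO and 100% = no enzyme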
Starred values were filed as active, the others as inactive; . = not tested or not shown; + = active, no number. Most compounds without a hit are left out; they make up all but 1.4% or so of the library.

SMILES | GLD-1 RNA inh | eLon inh | MCL1 BIM primary | BCLXL inh | MEX-5 binding | eLon confirm
COc1ccc2ccccc2c1-c1csc(N)n1 | 1 | -4 | 8 | 6 | 2 | .
CCC(=O)c1cn(CC(=O)Nc2ccc(C)cc2)c2ccccc12 | -7 | -2 | -8 | 3 | 2 | .
CCOc1ccccc1NC(=O)COC(=O)COc1cccc2c1OC(C)(C)C2 | . | -8 | . | . | . | .
CCOCCCNC(=O)C(NC(=O)c1ccccc1O)c1ccc(Cl)cc1 (configuration not stated) | 0 | 18* | -3 | 2 | 1 | -19
CCCN(Cc1nnc(-c2ccccc2Cl)o1)C(=O)c1oc2ccccc2c1C | -2 | 6 | 2 | 3 | 1 | .
NS(=O)(=O)c1ccc(CCNC(=O)COc2ccc3c4c(c(=O)oc3c2)CCC4)cc1 | 4 | 18* | 2 | 3 | 0 | -40
COCCn1nnnc1CN(Cc1ccco1)Cc1cc2cc3c(cc2[nH]c1=O)OCO3 | -9 | 23* | -3 | -5 | 1 | 6
COc1ccc(-c2ccc(C(=O)Nc3cccc(C(F)(F)F)c3)c3occc23)c(C)c1 | . | 3 | . | . | . | .
Cc1ccc(S(=O)(=O)n2cc(-c3ccccc3)c(N)n2)cc1 | 11 | 15* | 1 | -2 | . | -2
Nc1c(Cl)ncnc1N/N=C/c1ccccn1 | 19 | . | 23 | 15 | . | .
Cc1cc2cc(CNC(=O)c3ccc(S(=O)(=O)N(C)C)cc3)ccc2n1C | 14 | 26* | 11 | 10 | -4 | 6
CCCCOC(=O)Nc1ccc(S(=O)(=O)Nc2ncccn2)cc1 | -8 | 21* | -17 | -13 | 2 | 30*
O=C(COC(=O)C1CCN(S(=O)(=O)c2cccs2)CC1)c1ccc2c(c1)OCCO2 | -3 | 15* | -1 | -1 | 1 | -2
OCc1ccccc1-c1cccc2nccn12 | . | 70* | . | . | . | 5
COc1ccc(OC)c(CN2CCCCCC2)c1 | 8 | 21* | 8 | 0 | -2 | 121*
CCn1cnc2cc(NCc3ccc(C)cc3)ccc21 | -3 | 117* | 10 | 6 | -3 | 1
O=C1C(=O)c2ccccc2C(O)=C1CCCCl | 1 | 77* | 1 | 5 | 0 | 5
CCSc1ccccc1C(=O)Nc1ccc(S(=O)(=O)NC(C)=O)cc1 | -1 | 2 | 11 | 11 | 2 | .
O=C(Nc1cccc(C(=O)N2CCCCC2)c1)c1ccc(Cl)cc1 | 3 | 17* | 1 | -2 | 0 | 5
Clc1cc(Cl)c2nc(N3CCCCC3)sc2c1 | 3 | 0 | -2 | -3 | -1 | .
CC(C)CN(C(=O)Cn1c(Cl)nc2c1c(=O)n(C)c(=O)n2C)C1CCS(=O)(=O)C1 (configuration not stated) | 4 | 16* | -1 | 3 | -2 | 0
CC(NC(=O)NC(=O)c1ccc(F)cc1)C1CC1 (configuration not stated) | 2 | 26* | . | . | . | -4
CCc1ccccc1NC(=O)c1ccc(S(=O)(=O)N2CCCC2)cc1 | 0 | 4 | 9 | 12 | 0 | .
COc1ccccc1Cn1c(=S)[nH]c2cc(C(=O)N3CCCC3)ccc2c1=O | 2 | -4 | -6 | -5 | 2 | .
Cc1ccc2nc(COC(=O)c3ccc(Cl)nc3)cc(=O)n2c1 | 2 | -6 | . | . | . | .
SMILES | GLD-1 RNA inh | eLon inh | MCL1 BIM primary | BCLXL inh | MEX-5 binding | eLon confirm
O=C(O)CCC(=O)N1N=C(c2ccco2)CC1c1ccco1 (configuration not stated) | -6 | 4 | 11 | 4 | 1 | .
O=c1c2ccccc2c(=O)n2n1Cc1ccccc1C2 | -6 | -4 | -3 | 4 | 1 | .
COc1ccc(CC2=C(O)c3ccccc3C(=O)C2=O)cc1 | 0 | 6 | 14 | 3 | 0 | .
CCCS(=O)(=O)NC(=O)C1(C)CCN(C(=O)c2ccc3c(c2)OCO3)C1 (configuration not stated) | . | 6 | . | . | . | .
COc1ccc(C(=O)N=S2CCN(C(=O)c3ccc(Cl)cc3)CC2)cc1 | -1 | 103* | -8 | -3 | -2 | 12
CN1C(=O)CC(Nc2cccc3cccc(N)c23)C1=O (configuration not stated) | 2 | 21* | 15 | 9 | -1 | 8
Cc1cc(C)c(S(=O)(=O)NCc2nc3nc(C)cc(C)n3n2)c(C)c1 | 0 | 7 | 1 | 1 | 1 | .
COC(=O)[C@]12CCCCC=C1N(Cc1cccc3ccccc13)C(=O)[C@H](CC(=O)NCc1ccc(OC)c(OC)c1)C2 | . | -1 | . | . | . | .
OC(c1ccc(Cl)c(F)c1)c1ncc(-c2cccc(F)c2)[nH]1 (configuration not stated) | . | 9 | . | . | . | .
O=C(NNc1ccccn1)C(=O)NNS(=O)(=O)c1ccc(Cl)cc1 | 0 | 2 | -9 | -5 | -10 | .
Cc1ccc(-n2cc(CNCCN3CCOC3=O)c(-c3cccc(C)c3)n2)cc1 | -1 | 16* | -2 | 1 | -1 | -7
CN(C)c1ccccc1-c1cc(NC=O)c2ncc(-c3cccc(C(F)(F)F)c3)n2c1 | . | + | . | . | . | +
COc1ccc(CN2CCN(c3ccccc3OC)CC2)c(OC)c1 | -2 | 1 | 2 | 1 | 0 | .
COc1cc(C(=O)NCCC2=CCCCC2)ccc1OC1CCN(C(C)=O)CC1 | -2 | 6 | 8 | -2 | 4 | .
Fc1ccc(CN2CC[C@H]3C=CCc4cccc(c43)C2)cc1 | 0 | 30* | 11 | 9 | . | -9
O=C1C(NS(=O)(=O)c2cccs2)=C(N2CCN(c3cccc(C(F)(F)F)c3)CC2)C(=O)c2ccccc21 | 16 | 22* | 15 | 17 | -1 | -1
Cc1ccc(-n2nc3c(=O)n(CC(=O)NCCc4ccco4)nc(C)c3c2C)cc1 | 4 | 36* | 2 | 6 | -3 | -2
CC1(C(=O)NS(=O)(=O)c2ccc3c(c2)CCO3)CCN1C(=O)C1(c2ccc(Cl)cc2)CC1 (configuration not stated) | . | -6 | . | . | . | .
O=[N+]([O-])c1ccc(Nc2ccccc2O)c2nonc12 | . | 30* | . | . | -36* | 29*
O=S(=O)(Nc1cccc(S(=O)(=O)N2CCCC2)c1)c1ccc(Cl)cc1 | 3 | 101* | . | . | . | -4
O=C(NNC(=O)c1ccc(Br)o1)c1ccc(NS(=O)(=O)c2cccs2)cc1 | . | -9 | . | . | . | .
CCCn1nc(NC(=O)CC(C)C)c2cc3cccc(C)c3nc21 | -4 | -3 | -6 | -2 | -2 | .
Cc1nc(CC(=O)N2CCN(c3cccc(C)c3C)CC2)cs1 | 7 | 24* | 16 | 15 | -2 | 2
CC(=O)N1CCN(S(=O)(=O)c2ccc(S(=O)(=O)N3CCCC(C)C3)cc2)CC1 (configuration not stated) | 0 | 22* | -3 | 2 | -1 | -14
